# Hits are enriched below; roughly 0.54% of the tested compounds scored in any of these assays.
# CXXC DNA block: MLL CXXC-DNA interaction inhibition; MLL-CXXC / FITC-HOXA9 DNA fluorescence polarization; 290,000 tested, 0.037% active; Potency, µM (titrated, usually from 115 µM), hits mostly inhibitors; active = well fitted inhibition curve with a large enough effect in the polarisation, with a control signal flat, not every such curve was filed as active; inconclusive = small, poorly fitted or top-dose-only effect, or effect the other way, or a change in a side signal; inactive = no such curve, though single readings can be large or run the other way; the % refers to the polarisation
#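 Steps: dispense CXXC domain solution (7 uM) → pin compounds or unlabeled HOX-A9 DNA control → 5 min ambient → add FLSN-HOX-A9 solution (50 nM) → spin → 30 min ambient → fluorescence polarization. Tris pH 7.5/NaCl/DTT/BSA buffer.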
# Menin MLL FP FL: inhibitors of human menin-MLL interaction, wild-type MLL peptide | Fluorescence polarization, fluorescein-MLL peptide displacement from menin | FP activity change, % at 61.4 µM | 290,000 tested, under 10 active; active = well fitted curve in the direction sought with a large enough effect in the polarisation, not every such curve was filed as active; inconclusive = small, poorly fitted or top-dose-only effect, or effect the other way, or a change in a side signal; inactive = no such curve, though single readings can be large or run the other way; the % refers to the polarisation
# LDHA block: blocks human lactate dehydrogenase A. P00338. activity change, % (values are at about 110 or 230 µM). purified LDHA, NADH/diaphorase-resazurin fluorescence; stronger effect = lower value. 480,000 tested, 0.15% active; in the data active = activity change below about -30%; inconclusive = mostly about -25% to -30%
#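 Enzyme activity of human lactate dehydrogenase 5 (2 nM; 0.06 mM NADH, 0.2 mM pyruvate, 5 min, RT) is measured via a resazurin/diaphorase fluorescence readout of residual NADH.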
# Akt phos inh: inhibitors of Akt phosphorylation; 360,000 tested, 0.32% active; Neuro2A IGF-stimulated pAkt S473 HTRF, 20 min; stronger effect = lower value; activity change, % for hits at 50 µM; in the data active = activity change below about -80%; inconclusive = mostly about -51% to -80%
#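 Single-point screen (50 µM final compound) in Neuro2A cells stimulated 20 min with 6 nM IGF at 37 deg C. After lysis, Ser473-phosphorylated Akt read by HTRF (ex 330 nm, em 615/665 nm) as the 665/615 ratio.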
# Menin MLL FP TR: menin-MLL binding inhibition, Texas Red mutant peptide | Potency, µM (highest dose often 61.6 µM), most hits filed as inhibitors | 270,000 tested, 0.23% active | AID 1768 | Menin + Texas Red MLL mutant peptide, fluorescence polarization | O00255; active = well fitted inhibition curve with a large enough effect in the polarisation, with a control signal flat, not every such curve was filed as active; inconclusive = small, poorly fitted or top-dose-only effect, or effect the other way, or a change in a side signal; inactive = no such curve, though single readings can be large or run the other way; the % refers to the polarisation
# mIDH1 inhibitor: blocks human mutant IDH1 R132H enzyme; Potency, µM (highest dose often 76.6 µM), actives largely listed as inhibitors; AID 602179; 390,000 tested, 0.093% active; O75874; IDH1-R132H enzyme, NADPH consumption, diaphorase/resazurin fluorescence; also: nearly all actives have a fitted effect of over 65% in size
# Target sequence (O75874 whole entry R132H, stated change not applied): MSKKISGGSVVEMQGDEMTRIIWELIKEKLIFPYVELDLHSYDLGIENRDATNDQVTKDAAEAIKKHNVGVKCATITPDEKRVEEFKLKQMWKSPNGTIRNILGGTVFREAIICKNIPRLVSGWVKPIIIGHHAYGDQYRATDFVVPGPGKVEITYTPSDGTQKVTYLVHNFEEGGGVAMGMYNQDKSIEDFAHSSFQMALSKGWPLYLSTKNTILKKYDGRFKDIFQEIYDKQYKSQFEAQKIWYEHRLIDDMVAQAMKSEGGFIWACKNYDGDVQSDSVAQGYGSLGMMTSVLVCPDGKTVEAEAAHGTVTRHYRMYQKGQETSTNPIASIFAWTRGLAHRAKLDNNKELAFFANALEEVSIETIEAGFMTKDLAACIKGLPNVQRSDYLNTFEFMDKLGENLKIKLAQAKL
#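 IDH1-R132H (0.5 ug/mL dispensed) in pH 7.5 Tris buffer was preincubated 30 min with compound, then given a substrate mix of 0.016 mM NADPH and 2 mM alpha-KG for 80 min at room temperature; remaining NADPH was read by diaphorase/resazurin fluorescence.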
# MLL CXXC Fl: inhibitors of human MLL CXXC domain-DNA interaction; Potency, µM (doses to about 345 µM), usual class: inhibitors; MLL CXXC-DNA binding, fluorescein FP; 200 tested, 70% active; shares compounds with CXXC DNA block; AID 624160; also: nearly all actives have a fitted effect of over 80% in size
# MLL CXXC FP-TR: inhibitors of human MLL CXXC domain-DNA interaction, Texas Red format; 200 tested, 40% active; AID 624161; shares compounds with CXXC DNA block; MLL CXXC-DNA binding, Texas Red fluorescence polarization; Potency, µM (highest dose often 345 µM), actives largely listed as inhibitors; also: nearly all actives have a fitted effect of over 75% in size
# MLL CXXC HTRF: disrupts human MLL CXXC domain binding to DNA by HTRF; shares compounds with CXXC DNA block; MLL CXXC-DNA binding, HTRF, biochemical; 210 tested, 30% active; Potency, µM (top dose mostly 172 µM), most hits filed as inhibitors; AID 624162; also: nearly all actives have a fitted effect of over 80% in size
# Numbers stand for hits; . = inactive; ? = inconclusive; / = no result given. Unless noted, calls follow the shape of the dose curve; as a rule, active = well fitted inhibition curve with a large enough effect; inconclusive = small, poorly fitted or top-dose-only effect; inactive = no such curve, though single readings can be large or run the other way.
SMILES,CXXC DNA block,Menin MLL FP FL,LDHA block,Akt phos inh,Menin MLL FP TR,mIDH1 inhibitor,MLL CXXC Fl,MLL CXXC FP-TR,MLL CXXC HTRF
COc1cc(/C=C2/C(=O)NN(c3ccc(Cl)cc3)C2=O)cc(Br)c1O,?,?,.,.,?,.,/,/,/
C#CCOCCOCCOCCNc1nc(N2CCN(C(=O)[C@H](CCCCN)n3cc([C@@H](N)C(C)CC)nn3)CC2)nc(N2CCN(C(=O)[C@H](CCCCN)n3cc([C@@H](N)CO)nn3)CC2)n1 (some centres not stated),79.4µM,.,/,/,.,/,5.65µM,.,.
COC(=O)c1ccc2c(c1)SC1=C(CCCC1=O)N2,28.2µM,?,.,.,?,.,100µM,142µM,.
CC1=NN(c2ccccc2)C(=O)/C1=C/c1cccc(C)c1,?,?,.,.,?,.,44.8µM,?,.
CN(C)C1=C(Cl)C(=O)N(c2ccc(Cl)c(Cl)c2)C1=O,?,.,.,.,/,.,179µM,.,?
CC(=O)N/N=C/c1cc(C(C)(C)C)cc(/C=N/NC(C)=O)c1O,?,?,.,.,.,.,.,.,.
CCc1c(C)sc(NC(=O)c2ccccc2F)c1C#N,/,/,.,/,/,/,/,/,/
CC(/C=C1\NC(=S)NC1=O)=C\c1ccccc1,44.7µM,.,.,.,.,.,0.126µM,?,.
CC(=O)C1(O)Cc2c(O)c3c(c(O)c2C(OC2CC(N)C(O)C(C)O2)C1)C(=O)c1c(O)cccc1C3=O (configuration not stated),?,?,.,/,?,/,4.48µM,20µM,.
O=C(NCCN1CCN(S(=O)(=O)c2ccc3ccccc3c2)CC1)C(=O)Nc1ccccc1,/,/,.,/,/,/,/,/,/
CCOc1cccc2sc(N(Cc3cccnc3)C(=O)C3=COCCO3)nc12,/,/,.,/,/,/,/,/,/
Cc1nn(C)c(C)c1CN(C)C(=O)C1c2ccccc2Oc2ccccc21,31.6µM,.,.,.,.,.,126µM,?,.
O=C1/C(=C\c2cccnc2)CCc2ccccc21,?,.,.,/,.,.,?,.,.
CN(C)c1ccc(/C=C2\SC(=S)N(Nc3ncc(C(F)(F)F)cc3Cl)C2=O)cc1,3.16µM,?,.,.,?,.,1.13µM,113µM,.
O=C1/C(=C/c2cccnc2)CC/C1=C\c1cccnc1,.,.,.,.,.,.,/,/,/
COc1cc(/C=C2/C(=O)c3cccc([N+](=O)[O-])c3C2=O)c(Br)cc1O,28.2µM,.,.,.,?,.,40µM,79.7µM,?
C=CCOC(=O)C(=O)/C=C/c1csc2ccccc12,?,?,.,.,?,.,.,?,.
O=C(O)C1=CC(=C(c2ccc(O)c(C(=O)O)c2)c2ccc(O)c(C(=O)O)c2)C=CC1=O,10µM,.,-74.7,/,.,/,12.6µM,17.9µM,2.43µM
CC1CCc2c(sc(NC(=O)COCC(=O)O)c2C(=O)Nc2ccccc2)C1 (configuration not stated),/,/,.,/,/,/,/,/,/
CCN(CC)S(=O)(=O)c1ccc(Cl)c(C(=O)NC2CCN(Cc3ccccc3)CC2)c1,.,.,.,.,.,.,/,/,/
CCCCCC/C(C)=C1/SC(=S)NC1=O,.,?,.,.,.,.,/,/,/
CONC(=O)c1ccccc1C(=O)c1ccccc1,/,/,.,/,/,/,/,/,/
O=C(CSc1nc2ccccc2c(=O)n1Cc1ccc(F)cc1)NCc1cccs1,7.94µM,.,.,.,.,.,.,.,.
Nc1nc2c(s1)CCc1c-2cnn1-c1ccccc1,31.6µM,.,.,.,.,.,?,?,30.6µM
O=C1CC(N(CCc2ccccc2)C(=S)Nc2ccccc2)C(=O)N1c1ccccc1 (configuration not stated),.,.,.,.,?,.,/,/,/
SMILES,CXXC DNA block,Menin MLL FP FL,LDHA block,Akt phos inh,Menin MLL FP TR,mIDH1 inhibitor,MLL CXXC Fl,MLL CXXC FP-TR,MLL CXXC HTRF
CCN(CC)C(=O)CN1CCN(c2nc(C)c3c(c2C#N)CC(C)(C)OC3)CC1,/,/,.,/,/,/,/,/,/
Cc1cc(C(=O)CSc2nnc(-c3ccccc3)n2Cc2ccc3c(c2)OCO3)c(C)n1C,.,.,.,.,.,.,/,/,/
CC(=O)Nc1ccc2cc3ccc(NC(C)=O)cc3nc2c1,39.8µM,?,.,.,/,.,113µM,?,.
COc1ccc(NC(=O)CSc2nnc(C3CC3)n2-c2ccccc2)cc1,.,.,.,.,.,.,/,/,/
COCCN(C)CCCc1ccccc1,/,/,.,/,/,/,/,/,/
CN(C)CCOc1nc(-c2ccccc2)nc2c1oc1ccccc12,35.5µM,.,.,.,.,.,126µM,?,.
COc1cccc(/C=C2/C(=O)NN(c3ccc(Br)cc3)C2=O)c1O,?,.,.,.,?,.,100µM,?,.
COc1ccc(C(=O)NC(NC(C)C)C(Cl)(Cl)Cl)cc1 (configuration not stated),/,/,.,/,/,/,/,/,/
CCc1ccc(S(=O)(=O)/N=C2\C=C(Nc3ccc(C(=O)O)cc3)C(=O)c3ccccc32)cc1,12.6µM,.,.,.,?,.,40µM,?,.
CCC(CC)NC(=O)c1cccc(I)c1,/,/,.,/,/,/,/,/,/
CC(=O)Nc1cn(-c2ccc(C(=O)Nc3ccccc3)cc2)cn1,/,/,.,/,/,/,/,/,/
O=C(CSc1nnnn1C1CCCC1)NC(c1ccccc1)c1cccs1 (configuration not stated),/,/,.,/,/,/,/,/,/
COC(=O)c1ccccc1NC1=C/C(=N\S(=O)(=O)c2ccc(C(=O)O)cc2)c2ccccc2C1=O,15.8µM,/,.,.,/,.,5.03µM,142µM,.
CN1CCN(S(=O)(=O)c2ccc(NC(=O)c3ccccc3Oc3ccccc3)cc2)CC1,/,/,.,/,/,/,/,/,/
CC(=O)Nc1sc2c(c1C#N)CCCCC2,.,.,.,.,.,.,/,/,/
Cc1nn(C)c(C)c1CN(C)C(=O)C1(C)CC1(Br)Br (configuration not stated),.,.,.,.,.,.,/,/,/
Cc1ccc2c(c1)Oc1ccc([N+](=O)[O-])cc1C(=O)N2,.,.,.,.,.,.,/,/,/
CCOC(=O)/C(C#N)=C\c1cc(Br)ccc1OCc1ccc(Cl)cc1,/,/,.,/,/,/,/,/,/
Clc1ccc(C2=Nn3c(nnc3-c3cc(-c4ccccc4)n[nH]3)SC2)cc1,.,.,.,.,.,.,/,/,/
CC(C)CNC(=O)COc1ncnc2ccc(Br)cc12,/,/,.,/,/,/,/,/,/
O=c1c(Cl)c2oc3ccccc3nc-2c2ccccc12,31.6µM,?,.,.,?,.,113µM,?,.
COc1ccc(NC(=O)C(c2ccc(OC)cc2)N(Cc2ccco2)C(=O)CC2NC(=O)NC2=O)cc1 (configuration not stated),.,.,.,.,.,.,/,/,/
Cc1ccc(S(=O)(=O)NC2OC(=O)C(Cl)=C2Cl)cc1 (configuration not stated),?,.,.,.,.,.,89.5µM,142µM,48.5µM

# Source: PubChem (National Center for Advancing Translational Sciences (NCATS))
